{
  "source": "the supplement of paper PMC11537057",
  "note": "Counter-ions that a name gives are not always drawn. The campaign covered roughly 1,700 compounds. About 15 (0.9%) showed activity. The list comes from a sample in which actives are over-represented; it also holds similar structures and randomly drawn compounds. Unmarked numbers belong to inactive results.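 Rule for the calls: active = infection cut by 80% or more with cell growth above 90% in both runs; inactive = the rest.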",
  "data": [
    {"tested_on": "HSV-1 strain 17 YFP-ICP4 in A549", "assay": "HSV-1 infection relative to DMSO (ICP4-YFP per H2B-RFP signal); higher = more viral infection (less antiviral activity), active = hit call of the paper", "conditions": "10 µM; 48 h; MOI: 0.1", "experimental": "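Selleck FDA-approved library (L1300) screened in duplicate at 10 µM on A549 H2B-mRuby cells in 384-well plates, infected with HSV-1 strain 17 YFP-ICP4 at MOI 0.1 one hour before drug addition. Imaged after 2 days at 37°C. Cell growth (H2B-RFP) and infection (ICP4-YFP) are expressed as % of DMSO-treated wells. Hits: growth >90% and infection <20% of DMSO.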", "values": [
      {"smiles": "O=C(O)CCCC[C@@H]1CCSS1", "note": "(racemic) [Thioctic acid]", "HSV-1 infection": "66.1%"},
      {"smiles": "N=C(N)NCCC[C@@H](NC(=O)[C@@H]1CCCN1C(=O)[C@@H]1CSSCCC(=O)N[C@@H](Cc2ccc(O)cc2)C(=O)N[C@@H](Cc2ccccc2)C(=O)N[C@@H](CCC(N)=O)C(=O)N[C@@H](CC(N)=O)C(=O)N1)C(=O)NCC(N)=O", "note": "[Desmopressin Acetate]", "HSV-1 infection": "103%"},
      {"smiles": "NC(=O)CCC(N)C(=O)O", "note": "(racemic) [DL-Glutamine]", "HSV-1 infection": "114%"},
      {"smiles": "COc1ccc(Cl)c(Nc2nc3ccccc3nc2NS(=O)(=O)c2cccc(NC(=O)C(C)(C)N)c2)c1", "note": "[Pilaralisib (XL147)]", "HSV-1 infection": "93.5%"},
      {"smiles": "COc1ccc(-c2nc3cc(C4=NNC(=O)CC4C)ccc3[nH]2)cc1", "note": "(centres undefined) [Pimobendan]", "HSV-1 infection": "68.5%"},
      {"smiles": "CC(=O)[C@@]1(O)CC[C@H]2[C@@H]3CCC4=CC(=O)CCC4=C3[C@@H](c3ccc(N(C)C)cc3)C[C@@]21C", "note": "[Ulipristal]", "HSV-1 infection": "91.8%"},
      {"smiles": "CCCN(CCC)C(=O)C1=Cc2ccc(-c3ccc(C(=O)N4CCCC4)cc3)cc2N=C(N)C1", "note": "[Motolimod (VTX-2337)]", "HSV-1 infection": "82.9%"},
      {"smiles": "CN[C@H]1C(=O)N[C@@H]2Cc3ccc(cc3)Oc3cc4cc(c3O[C@@H]3O[C@H](C(=O)O)[C@@H](O)[C@H](O)[C@H]3NC(=O)CCCCCCCCC(C)C)Oc3ccc(cc3Cl)[C@@H](O)[C@@H]3NC(=O)[C@H](NC(=O)[C@@H]4NC(=O)[C@@H](NC2=O)c2cc(cc(O)c2Cl)Oc2cc1ccc2O)c1ccc(O)c(c1)-c1c(O[C@H]2O[C@H](CO)[C@@H](O)[C@H](O)[C@@H]2O)cc(O)cc1[C@@H](C(=O)NCCCN(C)C)NC3=O", "note": "[Dalbavancin]", "HSV-1 infection": "95.9%"},
      {"smiles": "CCCCN1CCCC[C@H]1C(=O)Nc1c(C)cccc1C", "note": "[Levobupivacaine HCl]", "HSV-1 infection": "70.8%"},
      {"smiles": "COc1ccc([C@H]2CNC(=O)C2)cc1OC1CCCC1", "note": "[S- (+)-Rolipram]", "HSV-1 infection": "97.4%"},
      {"smiles": "CC(C)C[C@H](N)C(=O)O", "note": "[L-Leucine]", "HSV-1 infection": "100%"},
      {"smiles": "COC(=O)c1ccccc1O", "note": "[Methyl salicylate]", "HSV-1 infection": "81.4%"},
      {"smiles": "CCCCC(=O)N(Cc1ccc(-c2ccccc2-c2nn[nH]n2)cc1)C(C(=O)O)C(C)C.CCOC(=O)C(C)CC(Cc1ccc(-c2ccccc2)cc1)NC(=O)CCC(=O)O", "note": "(centres undefined) [Sacubitril/valsartan (LCZ696)]", "HSV-1 infection": "116%"},
      {"smiles": "FC(F)(F)c1ccc(CNc2ccc(Cc3c[nH]c4ncc(Cl)cc34)cn2)cn1", "note": "[Pexidartinib (PLX3397)]", "HSV-1 infection": "102%"},
      {"smiles": "Cc1ccccc1N1CCN(CCc2nnc3n2CCCC3)CC1", "note": "[Dapiprazole Hydrochloride]", "HSV-1 infection": "135%"},
      {"smiles": "CC(C)C[C@H](NC(=O)CNC(=O)c1cc(Cl)ccc1Cl)B1OC(=O)C(CC(=O)O)(CC(=O)O)O1", "note": "[Ixazomib Citrate (MLN9708)]", "HSV-1 infection": "80.4%"},
      {"smiles": "CCNC(=O)[C@@H]1CCCN1C(=O)[C@H](CCCNC(=N)N)NC(=O)[C@H](CC(C)C)NC(=O)[C@@H](CC(C)C)NC(=O)[C@H](Cc1ccc(O)cc1)NC(=O)[C@H](CO)NC(=O)[C@H](Cc1c[nH]c2ccccc12)NC(=O)[C@H](Cc1c[nH]cn1)NC(=O)[C@@H]1CCC(=O)N1", "note": "[Leuprorelin Acetate]", "HSV-1 infection": "105%"},
      {"smiles": "CCNC(=O)[C@@H]1CCCN1C(=O)[C@H](CCCNC(=N)N)NC(=O)[C@H](CC(C)C)NC(=O)[C@@H](CC(C)C)NC(=O)[C@H](Cc1ccc(O)cc1)NC(=O)[C@H](CO)NC(=O)[C@H](Cc1c[nH]c2ccccc12)NC(=O)[C@H](Cc1c[nH]cn1)NC(=O)[C@@H]1CCC(=O)N1", "note": "[Leuprolide Acetate]", "HSV-1 infection": "113%"},
      {"smiles": "O=C(O)c1ccc(-n2nc(-c3ccccc3O)nc2-c2ccccc2O)cc1", "note": "[Deferasirox]", "HSV-1 infection": "79.8%"},
      {"smiles": "CC(C)(C)NC(=O)N[C@H](C(=O)N1C[C@H]2[C@@H]([C@H]1C(=O)NC(CC1CCC1)C(=O)C(N)=O)C2(C)C)C(C)(C)C", "note": "(some centres undefined) [Boceprevir]", "HSV-1 infection": "110%"},
      {"smiles": "COc1c(C)c2c(c(O)c1C/C=C(\\C)CCC(=O)O)C(=O)OC2", "note": "[Mycophenolic acid]", "HSV-1 infection": "14.4% (active)"},
      {"smiles": "C[C@H](Oc1ccc(S(C)(=O)=O)cc1C(=O)N1CCN(c2ncc(C(F)(F)F)cc2F)CC1)C(F)(F)F", "note": "[Bitopertin]", "HSV-1 infection": "92.8%"},
      {"smiles": "CCCCCCCCOc1ccccc1C(=O)Nc1ccc(C(=O)OCC[N+](C)(CC)CC)cc1", "note": "[Otilonium Bromide]", "HSV-1 infection": "60.5%"},
      {"smiles": "OC[C@@H](O)CN1CCN(c2ccccc2)CC1", "note": "[Levodropropizine]", "HSV-1 infection": "64.9%"},
      {"smiles": "CC(C)Nc1cc(-c2c[nH]c(C(=O)N[C@H](CO)c3cccc(Cl)c3)c2)c(Cl)cn1", "HSV-1 infection": "69.3%"},
      {"smiles": "O=C(Cn1ccnc1[N+](=O)[O-])NCc1ccccc1", "note": "[Benznidazole]", "HSV-1 infection": "115%"},
      {"smiles": "CC(C)C[C@H](NC(=O)CNC(=O)c1cc(Cl)ccc1Cl)B(O)O", "note": "[Ixazomib (MLN2238)]", "HSV-1 infection": "77.3%"},
      {"smiles": "N[C@@H]1CN(c2c(F)cc3c(=O)c(C(=O)O)cn([C@@H]4C[C@@H]4F)c3c2Cl)CC12CC2", "note": "[Sitafloxacin Hydrate]", "HSV-1 infection": "111%"},
      {"smiles": "O=C([O-])[O-].[Na+].[Na+]", "note": "[Sodium carbonate]", "HSV-1 infection": "88%"},
      {"smiles": "NC(=O)c1nc(F)cnc1O", "note": "[Favipiravir (T-705)]", "HSV-1 infection": "102%"},
      {"smiles": "O=C1/C(=C2\\Nc3ccccc3C2=O)Nc2ccccc21", "note": "[Indigo]", "HSV-1 infection": "105%"},
      {"smiles": "C=CCN1CCCC1CNC(=O)c1cc2nn[nH]c2cc1OC", "note": "(centres undefined) [Alizapride HCl]", "HSV-1 infection": "55.1%"},
      {"smiles": "CNC(=O)[C@H](Cc1ccccc1)NC(=O)[C@H](CC(C)C)[C@H](CSc1cccs1)C(=O)NO", "note": "[Batimastat (BB-94)]", "HSV-1 infection": "45.6%"},
      {"smiles": "CCOC(=O)[C@@H](N)Cc1ccc(-c2cc(O[C@H](c3ccc(Cl)cc3-n3ccc(C)n3)C(F)(F)F)nc(N)n2)cc1", "note": "[Telotristat Etiprate (LX 1606 Hippurate)]", "HSV-1 infection": "80.1%"}
    ]}
  ]
}
